The source of these data is PubChem BioAssay (NCATS).

Values joined by “and” are separate entries in the source; they are usually repeats but may differ in a detail not shown here. Identical values can stand only once. Records with an inconclusive call do not appear. Active and inactive are the calls of the source. Unless noted, the call rests on the fitted dose curve; in most records, active means well fitted curve in the direction sought with a large enough effect; inconclusive means small, poorly fitted or top-dose-only effect, or another doubt; inactive means no such curve, though single readings can be large; an effect the other way counts as inactive or inconclusive.

Test [1] concerns the target Cytochrome P450 1A2 (Homo sapiens) (UniProt P05177). Kind of test: p450-cyp1a2 (AID 410; calls by dose curve; further: potency means the concentration at half of the fitted maximal effect;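 on activity change, negative = inhibition: -100% = full effect of reference inhibitor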). In outline:
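Luminescent readout of luciferin formed from Luciferin-ME by human CYP1A2; data normalized against complete inhibition by 57 uM furafylline. Enzyme 20nM, substrate 100uM at Km, 100mM KPO4 buffer, 60 min reaction at room temperature.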

A short description of test [2]: Stat Signaling Pathway (AID 446; active means well fitted curve in either direction with a large enough effect, not every such curve was filed as active;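 further: ME-180 cervical cancer cells given 40 pM IL-6 alongside compound; SIE-controlled beta-lactamase reporter measured as 460/530 nm FRET emission ratio; on the % scale 0 is the no-effect control and ±100 the full control effect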). To be noted: ME-180 SIE beta-lactamase reporter, IL-6 stimulated, 5 h. The procedure, abridged: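 ME-180 cells carrying a SIE-driven beta-lactamase reporter are stimulated with 40 pM IL-6 for 5 h at 37C in the presence of compound. The 460/530 nm FRET substrate ratio is read after 2.5 h at RT. Data are normalised to 300 pM IL-6 and to 125 nM JAK inhibitor controls.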

In test [3] the target is Glucocorticoid receptor (Homo sapiens) (UniProt P04150). The test can be described thus: GR-GFP Redistribution (AID 450;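 active means compounds whose dose series gives a full or clear partial fitted curve of increased nuclear translocation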; further: potency means the concentration at half of the fitted maximal effect). To be noted: U2OS GR-GFP nuclear translocation, laser cytometry, 2 h.
Sequence of Glucocorticoid receptor (Homo sapiens) (P04150 whole entry, looked up, the tested form may be a part): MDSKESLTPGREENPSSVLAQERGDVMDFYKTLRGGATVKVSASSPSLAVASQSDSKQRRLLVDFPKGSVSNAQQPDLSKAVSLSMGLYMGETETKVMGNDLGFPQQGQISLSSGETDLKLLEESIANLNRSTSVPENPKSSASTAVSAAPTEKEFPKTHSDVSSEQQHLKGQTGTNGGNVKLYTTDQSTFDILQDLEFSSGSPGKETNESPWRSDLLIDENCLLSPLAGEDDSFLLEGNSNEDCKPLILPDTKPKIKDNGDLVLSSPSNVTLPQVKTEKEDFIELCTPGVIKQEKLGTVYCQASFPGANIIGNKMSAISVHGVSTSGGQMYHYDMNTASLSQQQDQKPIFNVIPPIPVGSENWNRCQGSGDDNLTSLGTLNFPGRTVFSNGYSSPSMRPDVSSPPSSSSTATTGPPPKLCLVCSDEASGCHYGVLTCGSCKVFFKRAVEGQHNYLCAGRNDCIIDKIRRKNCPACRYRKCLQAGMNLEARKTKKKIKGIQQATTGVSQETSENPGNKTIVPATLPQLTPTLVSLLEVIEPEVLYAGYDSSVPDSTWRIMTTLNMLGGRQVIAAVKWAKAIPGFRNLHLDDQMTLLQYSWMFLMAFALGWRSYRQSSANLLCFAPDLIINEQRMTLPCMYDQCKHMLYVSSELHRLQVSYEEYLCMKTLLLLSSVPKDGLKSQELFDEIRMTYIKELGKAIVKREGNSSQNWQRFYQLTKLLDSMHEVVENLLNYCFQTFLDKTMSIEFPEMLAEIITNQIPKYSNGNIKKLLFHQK
Test [4] has the same target. The test can be described thus: GR-EFC Redistribution (AID 451; calls by dose curve; further: potency means the concentration at half of the fitted maximal effect). To be noted: CHO-K1 GR-EFC translocation, beta-gal luminescence, 2 h. The procedure, abridged: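 CHO-K1 cells stably expressing nuclear-localized β-gal enzyme acceptor and GR fused C-terminally to the enzyme donor fragment; ligand-driven nuclear translocation restores β-gal by complementation. Compounds titrated up to 46 uM final, 2 h at 37 °C; luminescence read.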

Test [5] deals with Mitogen-activated protein kinase 10 (Mus musculus) (UniProt Q61831). The test can be described thus: JNK3 AlphaScreen Assay (AID 530; active means well fitted curve in either direction with a large enough effect, not every such curve was filed as active;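 further: kinase came from lysate of stimulated human HepG2 cells; signal reports phosphorylation of biotinylated GST-cJun 1-79 at Ser73 with 10 µM ATP; on the % scale 0 is the no-effect control and ±100 the full control effect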). The procedure, abridged: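 Inhibitors reduce antibody binding to phosphorylated biotin-cJun, lowering AlphaScreen luminescence. Lysates from HepG2 cells pre-activated by IL-1beta plus TNF-alpha supplied JNK3; compounds were titrated.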
On the technique in general: Alpha assays give light when donor and acceptor beads are brought close together.

Test [6] deals with 3',5'-cyclic-AMP phosphodiesterase 4B (Homo sapiens) (UniProt Q07343). Kind of test: qHTS Assay for Inhibitors of PDE-IV (AID 607; active means well fitted activation curve with a large enough effect in the main read-out, with a control signal flat, not every such curve was filed as active; further: % of control where 0% means no effect). The procedure, abridged:
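HEK293 ACTOne cells with CNG channel (1000/well), endogenous PDE4; membrane potential dye, compounds up to 22.9 uM final. Fluorescence Ex 535/Em 590; RO 20-1724 (100 uM final) as reference.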
For orientation: Quantitative high-throughput screening tests each substance at several concentrations.

Test [7] is described as follows: qHTS Assay for Lipid Storage Modulators (AID 1519; calls by dose curve; on activity change, negative = inhibition: on the % scale 0 is the no-effect control and ±100 the full control effect). The note with it: Drosophila S3 cells, BODIPY lipid droplet/cell ratio, laser cytometry, cells loaded with oleic acid. In outline:
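Cells seeded at 5,000 per well were treated with compounds over a concentration series and loaded with oleic acid (400 uM, as added). Lipid droplet fluorescence (488 nm excitation, 500-530 nm channel) was read by laser-scanning cytometry and normalized to 20 uM Triacsin C.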

For test [8], the target named is Ubiquitin carboxyl-terminal hydrolase 1 (Homo sapiens) (UniProt O94782). Kind of test: Inhibitors of USP1/UAF1: Pilot qHTS (AID 504865).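 Further: rhodamine fluorescence freed from ubiquitin-rhodamine substrate followed over time; top concentration of the series differs between compounds; on the % scale 0 is the no-effect control and ±100 the full control effect; nearly all actives have a fitted effect of over 35% in size.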 In outline: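 Enzyme-free wells gave the negative control, while test wells held 1nM USP1/UAF1 preincubated with compound for 15 min at room temperature. Ub-Rho at 150nM final started the reaction, and fluorescence at 480/540 nm was recorded kinetically.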
Sequence of Ubiquitin carboxyl-terminal hydrolase 1 (Homo sapiens) (O94782 whole entry, looked up): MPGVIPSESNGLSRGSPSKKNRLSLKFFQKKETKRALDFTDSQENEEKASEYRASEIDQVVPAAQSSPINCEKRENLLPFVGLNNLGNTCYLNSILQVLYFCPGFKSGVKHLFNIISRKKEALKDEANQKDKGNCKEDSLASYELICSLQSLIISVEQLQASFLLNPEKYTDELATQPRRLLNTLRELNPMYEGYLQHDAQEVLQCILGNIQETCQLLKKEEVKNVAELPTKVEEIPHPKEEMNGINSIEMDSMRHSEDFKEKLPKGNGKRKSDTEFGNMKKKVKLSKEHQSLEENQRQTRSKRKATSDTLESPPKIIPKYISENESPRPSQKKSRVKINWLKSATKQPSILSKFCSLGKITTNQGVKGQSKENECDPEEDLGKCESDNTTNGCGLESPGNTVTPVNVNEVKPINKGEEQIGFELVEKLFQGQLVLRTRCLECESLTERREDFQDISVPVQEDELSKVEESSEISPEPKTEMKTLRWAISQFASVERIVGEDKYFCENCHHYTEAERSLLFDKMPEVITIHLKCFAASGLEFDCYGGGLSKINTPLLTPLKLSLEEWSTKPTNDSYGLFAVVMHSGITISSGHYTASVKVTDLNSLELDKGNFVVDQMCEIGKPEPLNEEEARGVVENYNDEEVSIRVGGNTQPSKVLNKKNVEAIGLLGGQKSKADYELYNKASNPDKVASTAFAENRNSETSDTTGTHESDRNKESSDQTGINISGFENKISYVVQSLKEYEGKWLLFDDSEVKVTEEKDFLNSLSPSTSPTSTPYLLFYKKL

The target in test [9] is DNA dC->dU-editing enzyme APOBEC-3G (Homo sapiens) (UniProt Q9HC16). Kind of test: qHTS for inhibitors of Vif-A3G interactions: Validation (AID 588379). Further: 0% is about no effect. In outline: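 HeLa cells stably expressing Vif and A3G-eYFP, 700 cells/well, incubated overnight at 37 deg C, then exposed to compound overnight at 37 deg C. Inhibition of Vif-mediated degradation read as increased yellow fluorescence (Ex 488/Em 500-530) by laser-scanning cytometry.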
Sequence of DNA dC->dU-editing enzyme APOBEC-3G (Homo sapiens) (Q9HC16 whole entry, looked up): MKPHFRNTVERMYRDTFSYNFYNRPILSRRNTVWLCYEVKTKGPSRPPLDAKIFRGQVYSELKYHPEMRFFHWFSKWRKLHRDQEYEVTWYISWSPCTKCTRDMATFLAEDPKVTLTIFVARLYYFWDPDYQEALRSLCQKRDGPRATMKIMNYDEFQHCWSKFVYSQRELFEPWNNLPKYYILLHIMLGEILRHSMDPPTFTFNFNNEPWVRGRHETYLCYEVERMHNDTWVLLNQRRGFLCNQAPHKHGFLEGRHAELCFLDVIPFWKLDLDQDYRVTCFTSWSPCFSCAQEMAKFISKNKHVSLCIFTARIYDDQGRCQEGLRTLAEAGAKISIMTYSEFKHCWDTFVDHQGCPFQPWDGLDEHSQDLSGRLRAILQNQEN

Test [10] can be described thus: Primary qHTS for small molecule stabilizers of the endoplasmic reticulum resident proteome: Secreted ER Calcium Modulated Protein (SERCaMP) assay (AID 1508630). Further: on the % scale 0 is the no-effect control and ±100 the full control effect. The procedure, abridged: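 GLuc-SERCaMP-expressing SH-SY5Y cells, pretreated 16 h with compound, are challenged with thapsigargin to empty ER calcium stores; after 4 h, coelenterazine is added directly to the medium and luminescence is imaged.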

Test [11] can be described thus: HEK293 18hr Apoptosis Induction qHTS against the NCATS CANVASS Library (AID 1347357). Further: 0% is about no effect. The procedure, abridged: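 Natural products applied to HEK293 for 18 hr; Caspase-Glo 3/7 readout.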
Test [12] can be described thus: HEK293 12hr Apoptosis Induction qHTS against the NCATS CANVASS Library (AID 1347361). Further: 0% is about no effect. The procedure, abridged: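 Luminescent caspase-3/7 signal, proportional to enzyme activity, was recorded from HEK293 cultures in DMEM + 10% FBS treated for 12 hours with titrated natural products (11 points). Doxorubicin (0.1nM - 4uM) served as control.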
A short description of test [13]: KB-3-1 Cancer Cell Toxicity qHTS against the NCATS CANVASS Library (AID 1347366). Further: potency means the concentration at half of the fitted maximal effect; nearly all actives have a fitted effect of over 75% in size. In outline:
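Cytotoxicity toward KB-3-1 cells (500/well, DMEM + 10% FBS) was scored by CellTiter-Glo luminescence following 72 hr exposure at 37C, with bortezomib titrated as control.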

A short description of test [14]: qHTS for Hypoxia signaling pathway (HIF-1) antagonists against the NCATS CANVASS Library (AID 1347374). Further: potency means the concentration at half of the fitted maximal effect; nearly all actives have a fitted effect of over 60% in size. The procedure, abridged:
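HRE-bla ME-180 cells in medium with 0.5% dialyzed FBS received compounds (11-point series) plus CoCl2 (60 uM addition stock) for 17 hrs at 37C. Beta-lactamase activity read with CCF4 (405 nm ex, 460/530 nm em); CellTiter-Glo viability measured in same wells.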

Test [15] in a line: qHTS for Antimalaria activity screened against the NCATS CANVASS Library (AID 1347380).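 Further: Plasmodium falciparum strain Dd2 asexual parasites grown in red blood cells; nearly all actives have a fitted effect of over 40% in size.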 In outline:
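Dd2 strain, infected erythrocytes 2.5% Hct final / 0.3% parasitemia. 11-pt qHTS titration, 72 h, 37C, 5% O2, 5% CO2. Lysis buffer + SYBR Green, 18 h, fluorescence 485/535 nm.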

[16] abbreviates: measured here: cell count channel max response.
[17] abbreviates: measured here: lipid channel max response.

Sequence of 3',5'-cyclic-AMP phosphodiesterase 4B (Homo sapiens) (Q07343 whole entry, looked up): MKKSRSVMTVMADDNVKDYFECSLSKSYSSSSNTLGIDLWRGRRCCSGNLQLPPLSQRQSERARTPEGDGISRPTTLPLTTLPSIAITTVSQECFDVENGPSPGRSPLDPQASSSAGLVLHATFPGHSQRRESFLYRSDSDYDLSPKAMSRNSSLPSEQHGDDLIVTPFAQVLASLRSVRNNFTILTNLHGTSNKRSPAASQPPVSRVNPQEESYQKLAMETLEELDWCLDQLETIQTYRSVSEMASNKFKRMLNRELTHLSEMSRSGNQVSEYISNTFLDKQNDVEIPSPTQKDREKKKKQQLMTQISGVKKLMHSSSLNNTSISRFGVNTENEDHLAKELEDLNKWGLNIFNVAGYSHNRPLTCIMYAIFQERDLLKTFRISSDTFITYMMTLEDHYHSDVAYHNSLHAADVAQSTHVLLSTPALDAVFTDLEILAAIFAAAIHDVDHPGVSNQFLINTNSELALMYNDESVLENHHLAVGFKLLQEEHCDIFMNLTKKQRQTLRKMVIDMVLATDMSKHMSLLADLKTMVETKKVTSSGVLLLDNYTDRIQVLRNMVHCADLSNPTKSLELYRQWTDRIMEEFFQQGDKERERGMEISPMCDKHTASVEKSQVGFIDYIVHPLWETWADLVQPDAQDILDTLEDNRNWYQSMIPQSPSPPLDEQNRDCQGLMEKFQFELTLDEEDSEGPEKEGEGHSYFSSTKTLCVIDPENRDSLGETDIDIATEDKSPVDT
Sequence of Cytochrome P450 1A2 (Homo sapiens) (P05177 whole entry, looked up): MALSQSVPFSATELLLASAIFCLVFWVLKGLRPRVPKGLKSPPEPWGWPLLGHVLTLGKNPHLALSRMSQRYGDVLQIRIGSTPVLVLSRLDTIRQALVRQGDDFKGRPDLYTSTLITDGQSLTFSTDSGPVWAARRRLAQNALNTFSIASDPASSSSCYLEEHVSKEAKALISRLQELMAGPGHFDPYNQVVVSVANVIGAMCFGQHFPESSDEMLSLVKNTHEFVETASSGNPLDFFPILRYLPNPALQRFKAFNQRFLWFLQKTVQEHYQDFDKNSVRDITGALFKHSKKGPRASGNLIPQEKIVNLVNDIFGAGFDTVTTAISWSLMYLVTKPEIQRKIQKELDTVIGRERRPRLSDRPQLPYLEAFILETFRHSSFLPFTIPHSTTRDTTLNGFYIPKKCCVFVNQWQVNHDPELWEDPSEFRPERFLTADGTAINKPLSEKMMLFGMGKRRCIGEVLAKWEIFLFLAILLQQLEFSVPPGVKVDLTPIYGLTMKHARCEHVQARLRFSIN

As for `CSc1ccc2c(c1)[C@H](N1CCN(C)CC1)Cc1ccccc1S2`, the Potency in test [1] is 31600 nM (active); in test [3], > 46 µM (inactive) and > 20.6 µM (inactive); in [4], > 46 µM (inactive) and > 20.6 µM (inactive). Also, the figures for the activity, negative = inhibition in test [2] (at 17.2 µM (top of the series)) and in test [2] (at 38 µM (top of the series)) were -9.5% (inactive) and -17.1% (inactive), respectively. The Potency result in test [5], in [6], in test [8] and in test [9] was “inactive” each time. Further, in test [7] (at 25.7 µM (top of the series)), the activity change, negative = inhibition was -1.54% (inactive). Also, the max response is -9.42% in [7] (setting [16]) and -12.6% in test [7] (setting [17]).

Turning to `CNC(=O)[C@H]1O[C@@H](n2cnc3c(NCc4cccc(I)c4)nc(Cl)nc32)[C@H](O)[C@@H]1O`, the Potency result in [10] was “inactive”.

In the case of `COc1ccc(CCCOC(Cn2ccnc2)c2ccc(OC)cc2)cc1` (centres undefined), the Potency entry in test [10] is “inactive”.

With `NC(N)=NN=Cc1c(Cl)cccc1Cl`, the Potency in test [1] is 7.94 µM (active) and 3.98 µM (active) and 2 µM (active). The activity, negative = inhibition in test [2] (at 17.2 µM (top of the series)) is 9.46% (inactive); in test [2] (at 38 µM (top of the series)) it was -0.683% (inactive). For the same molecule, the Potency result in test [5], in [6], in [8], in test [9] and in test [10] was “inactive” in each case.

`CC(N)=NCCC[C@H](N)C(=O)O`: in test [2] (at 38 µM (top of the series)), the activity, negative = inhibition is -24.9% (inactive). In addition, the Potency in [3] and in [4] was > 46 µM (inactive) throughout. Also, the Potency result in [5], in test [6], in test [8], in test [9] and in test [10] was “inactive” each time. For the same molecule, the activity change, negative = inhibition in test [7] (at 57.5 µM (top of the series)) is 4.11% (inactive). Moreover, the max response was -7.21% in test [7] (setting [16]) and -3.8% in test [7] (setting [17]).

As for `Nc1ncnc2c1ncn2[C@@H]1O[C@H](C(=O)NC2CC2)[C@@H](O)[C@H]1O`, the Potency result in test [10] was “inactive”.

Regarding `CS(=O)(=O)Nc1c(O)ccc2c1CCC[C@H]2C1=NCCN1`, the Potency result in test [1], in test [6], in test [8] and in [9] was “inactive” in each case. The Potency in test [3] and in test [4] was > 46 µM (inactive) each time. In addition, the activity change, negative = inhibition in test [7] (at 57.5 µM (top of the series)) was -4.88% (inactive). The max response in test [7] (setting [16]) is -12.4%; in test [7] (setting [17]) it was -17.3%.

For `CO[C@H]1/C=C/CC[C@@H](S[C@@H]2O[C@H](CO)[C@@H](O)[C@H](O)[C@H]2O)CC(=O)O[C@@H](/C(C)=C/[C@H](C)C(=O)CCCC2CC(=O)NC(=O)C2)[C@@H](C)[C@@H]1O`, the Potency result in test [11], in test [12] and in test [15] was “inactive” each time. The Potency in [13] was 20.9 µM (active); in [14] it was 2.11 µM (active).

With `CCCn1c(=O)[nH]c2nc(-c3ccc(S(=O)(=O)O)cc3)[nH]c2c1=O`, the Potency result in test [1], in test [5], in test [8], in [9] and in [10] was “inactive” in each case. For the same molecule, the Potency in [4] was > 46 µM (inactive).

Regarding `CCCCC[C@H](O)/C=C/[C@H]1C=CC(=O)[C@@H]1C/C=C\CCCC(=O)O`, the Potency in [3] was > 20.6 µM (inactive). The activity change, negative = inhibition in test [10] is -13.8% [at 3.88 µM] (inactive).

`COc1ccc2c(c1)CC[C@@H]1[C@@H]2CC[C@]2(C)[C@@H](NCCCCCCN3C(=O)C=CC3=O)CC[C@@H]12`: in test [10], the Potency result was “inactive”.

On to `OC(CN1CCNCC1)Cn1c2ccc(Br)cc2c2cc(Br)ccc21` (centres undefined), for which, in test [10], the Potency entry was “inactive”.

Consider `CCCCC/C=C\CC1OC1CCCCCCCC(=O)O` (centres undefined), for which the activity change, negative = inhibition in test [10] is -29.7% [at 0.478 µM] (inactive).

On to `CC(N)=NCc1cccc(CN)c1`, for which the Potency entry in [1], in test [5], in test [6], in test [9] and in [10] was “inactive” each time. For the same molecule, in test [2] (at 38 µM (top of the series)), the activity, negative = inhibition is 3.99% (inactive). Also, the Potency in [3] and in test [4] was > 46 µM (inactive) in each case. Also, the activity change, negative = inhibition in [7] (at 57.5 µM (top of the series)) is 0.387% (inactive). In addition, the values for the max response in test [7] (setting [16]) and in [7] (setting [17]) were -16.1% and -15%, respectively.

Take `CSc1cc2c(cc1C(F)(F)F)N(C(=O)Nc1cccnc1)CC2`: the Potency in test [1] is 0.794 nM (active); in test [3], > 46 µM (inactive); in test [4] it was > 46 µM (inactive). Also, the Potency entry in [5], in [9] and in test [10] was “inactive” throughout.

For `CN(C)CCCSc1ccccc1NC(=O)/C=C\c1ccccc1`, the Potency in test [3] and in [4] was > 46 µM (inactive) each time. Besides, the activity change, negative = inhibition in test [7] (at 57.5 µM (top of the series)) is 4.73% (inactive). In addition, the max response in test [7] (setting [16]) turned out to be 14.3%; in [7] (setting [17]), 23.1%. Moreover, the Potency entry in test [8] and in test [9] was “inactive” throughout.

Consider `N[C@H](Cc1cnc[nH]1)C(=O)O`, for which, in [7] (at 57.5 µM (top of the series)), the activity change, negative = inhibition is -0.699% (inactive). The max response in test [7] (setting [16]) was -9.8%; in [7] (setting [17]), -11.7%. The Potency entry in [8], in test [9] and in test [10] was “inactive” each time.

On to `CN1C[C@H](C(=O)N[C@]2(C)O[C@@]3(O)[C@H]4CCCN4C(=O)[C@H](Cc4ccccc4)N3C2=O)C[C@H]2c3cccc4[nH]cc(c34)C[C@@H]21`, for which the Potency in test [3] and in test [4] was > 46 µM (inactive) in each case. Further, the Potency result in test [5] and in [9] was “inactive” each time.

With `COc1oc(=O)c2cc(N)ccc2c1Cl`, the Potency result in test [10] is “inactive”.

Consider `O=C1C(c2ccccn2)=[N+]([O-])c2ccccc21`, for which the Potency in test [1] is 158 nM (active); in test [3] it was > 46 µM (inactive); in [4], > 46 µM (inactive). Further, the Potency result in test [5], in test [6], in [9] and in test [10] was “inactive” throughout. The activity change, negative = inhibition in test [7] (at 57.5 µM (top of the series)) is 3.2% (inactive). Moreover, the max response in test [7] (setting [16]) stood at 20%; in test [7] (setting [17]) it was 22.9%.
